Reference: PubChem BioAssay
Inconclusive results are not listed. Activity calls are given as the source filed them. Unless noted, the rule behind the calls is not given here.

Columns and labels:
[1] = system: Neuropilin-2 / VEGF-C interaction (human); assay: inhibitors of NRP2–VEGF-C binding, biochemical, microplate binding format, z-score (AID 743281); details: microplate NRP2/VEGF-C binding assay; stronger effect = lower value
[2] = system: Aerobactin synthetase IucA (Klebsiella pneumoniae); assay: IucA aerobactin synthetase inhibitors, biochemical, Tocris library, absorbance (AID 1345561); details: purified IucA enzyme assay, absorbance (OD) read-out; stronger effect = lower value;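 tested at 8 µM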;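 note: 100% = enzyme without compound and 0% = no enzyme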
[3] = circadian clock period modulators, cell-based, LOPAC library, luminescence reporter (AID 2774); details: circadian reporter cells, at 7 µM, actives lie on both sides;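 note: values are relative to mean of DMSO wells on each plate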
[4] = system: Hepatitis C virus NS3 helicase; assay: HCV NS3 helicase inhibitors, primary screen, biochemical, fluorescence polarization, LOPAC1280 library (AID 687035; in the data active = inhibition above about 37%); details: Purified HCV NS3 helicase, Cy5-dT15 ssDNA binding fluorescence polarization; stronger effect = higher value; concentration not given here
[5] = Cy5 fluorescence quenching or enhancement artefacts, artefact control for HCV NS3 helicase inhibitor project, biochemical, LOPAC1280 (AID 687037); details: Cy5-DNA-NS3h complex fluorescence interference counterscreen
[6] = growth inhibition of DIPG glioma cells, dose response, cell-based, SU-DIPG-XVII, MIPE5.0, CellTiter-Glo, qHTS (AID 1347060; cut-off not given, nearly all actives have AC50 up to about 26 µM;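 for AC50: cells exposed to compound for 48 hours before viability readout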); details: SU-DIPG-XVII viability, CellTiter-Glo ATP luminescence
[7] = growth inhibition of DIPG glioma cells, dose response, cell-based, JHH-DIPG-1, MIPE4.0, CellTiter-Glo, qHTS (AID 1347062; cut-off not given, nearly all actives have AC50 up to about 27 µM); details: JHH-DIPG-1 viability, CellTiter-Glo ATP luminescence
[8] = viability loss in pontine glioma line – cell-based, SU-DIPG-XXV, MIPE5.0, CellTiter-Glo, qHTS, dose response (AID 1347065; cut-off not given, nearly all actives have AC50 up to about 26 µM;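 note: cells exposed to compound for 48 hours before ATP readout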); details: CellTiter-Glo ATP luminescence
[9] = JHH-DIPG-1 glioma cell viability, MIPE5.0 library, CellTiter-Glo luminescence, qHTS (AID 1347067; cut-off not given, nearly all actives have AC50 up to about 26 µM;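 note: cells exposed to compound for 48 hours before readout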); details: JHH-DIPG-1 glioma viability, CellTiter-Glo ATP luminescence
[10] = SU-DIPG-XXV glioma cell viability, MIPE5.0 library, qHTS (AID 1347068; cut-off not given, nearly all actives have IC50 up to about 30 µM)
[11] = phospholipid biosynthesis inhibitors in animal cells, primary screen, cell-based, LOPAC library, screen 4 (AID 1347384); details: phospholipid biosynthesis inhibition screen, at 10 µM
[12] = growth inhibition of DIPG glioma cells, dose response, cell-based, SU-DIPG-XIII, MIPE5.0, CellTiter-Glo, qHTS (AID 1347064; cut-off not given, nearly all actives have AC50 up to about 23 µM); details: SU-DIPG-XIII viability, CellTiter-Glo ATP luminescence
[13] = SU-DIPG-VI glioma cell viability, MIPE4.0 library, CellTiter-Glo luminescence, qHTS (AID 1347066; cut-off not given, nearly all actives have AC50 up to about 30 µM;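 note: cells exposed to compound for 48 hours before readout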); details: CellTiter-Glo ATP luminescence
[14] = molecular target: NAD(+) hydrolase SARM1 (Homo sapiens) (UniProt Q6SZW1); assay: SARM1 TIR NADase inhibitors, cell lysate, NAD-Glo luminescence (AID 1508614;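 active = compound whose remaining NAD level is above about 45 nM, limit read from the data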;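 note: higher remaining NAD means stronger inhibition of SARM1 NADase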); details: SAM-TIR HEK293T lysate NADase, at 1 µM, stronger effect = higher value
[15] = growth inhibition of DIPG glioma cells, dose response, cell-based, SU-DIPG-XIII, MIPE4.0, CellTiter-Glo, qHTS (AID 1347061; cut-off not given, nearly all actives have AC50 up to about 37 µM;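 note: cells exposed to compound for 48 hours before readout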); details: SU-DIPG-XIII viability, CellTiter-Glo ATP luminescence
[16] = modifiers of HSF1 nuclear foci, imaging, Selleck Cancer Library (AID 1347162; in the data active = plate-normalised HSF1 focus index below about 0.46); details: human cells, at 10 µM; SSMD: measured here: HSF1 foci SSMD mean; cell count: measured here: cell number; plate-normalised HSF1 focus index: stronger effect = lower value
[17] = growth inhibition of DIPG glioma cells, dose response, cell-based, SU-DIPG-IV, MIPE4.0, CellTiter-Glo, qHTS (AID 1347063; cut-off not given, nearly all actives have AC50 up to about 30 µM;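 note: compound exposure lasted 48 hours before the viability readout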); details: SU-DIPG-IV viability, CellTiter-Glo ATP luminescence
[18] = molecular target: Mitogen-activated protein kinase 7 (Homo sapiens) (UniProt Q13164); assay: ERK5 transactivation activators in reporter cells, primary screen, cell-based, HTS (AID 1508626;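 active = luciferase signal above three times the same-plate solvent-only control wells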;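 note: luciferase driven by Gal4-ERK5 fusion binding five Gal4 sites before minimal TATA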); details: HeLa Gal4-ERK5 transactivation, 18 h, at 5 µM, stronger effect = higher value
[19] = ICB984 medulloblastoma cell growth inhibition, synergistic combos for chromothripsis tumors, cisplatin or BGB combos (AID 1671451); details: ICB984 medulloblastoma cells, drug combinations, stronger effect = higher value;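 note: cells exposed for 96 hours before readout; 0% = vehicle DMSO and 100% = killing by high DMSO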

Sequence of NAD(+) hydrolase SARM1 (Homo sapiens) (Q6SZW1 whole entry, looked up): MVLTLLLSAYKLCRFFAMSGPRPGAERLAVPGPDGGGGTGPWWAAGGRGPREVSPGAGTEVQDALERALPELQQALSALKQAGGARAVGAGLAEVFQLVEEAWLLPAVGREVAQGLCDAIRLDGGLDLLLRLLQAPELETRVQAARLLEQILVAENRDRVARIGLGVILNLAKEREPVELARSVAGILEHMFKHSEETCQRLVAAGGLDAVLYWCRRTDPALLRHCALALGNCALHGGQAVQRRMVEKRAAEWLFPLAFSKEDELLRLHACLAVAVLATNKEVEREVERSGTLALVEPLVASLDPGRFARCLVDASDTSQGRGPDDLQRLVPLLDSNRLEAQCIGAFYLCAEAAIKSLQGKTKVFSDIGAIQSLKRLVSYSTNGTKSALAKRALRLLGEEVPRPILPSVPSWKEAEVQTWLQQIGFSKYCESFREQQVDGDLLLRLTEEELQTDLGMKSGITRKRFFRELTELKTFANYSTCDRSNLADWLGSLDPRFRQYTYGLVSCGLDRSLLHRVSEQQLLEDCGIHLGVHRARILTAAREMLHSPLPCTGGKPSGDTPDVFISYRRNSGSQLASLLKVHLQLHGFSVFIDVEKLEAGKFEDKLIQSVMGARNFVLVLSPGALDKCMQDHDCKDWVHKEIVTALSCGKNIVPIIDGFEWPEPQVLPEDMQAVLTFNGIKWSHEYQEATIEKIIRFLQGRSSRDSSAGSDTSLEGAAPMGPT
Sequence of Mitogen-activated protein kinase 7 (Homo sapiens) (Q13164 whole entry, looked up, the tested form may be a part): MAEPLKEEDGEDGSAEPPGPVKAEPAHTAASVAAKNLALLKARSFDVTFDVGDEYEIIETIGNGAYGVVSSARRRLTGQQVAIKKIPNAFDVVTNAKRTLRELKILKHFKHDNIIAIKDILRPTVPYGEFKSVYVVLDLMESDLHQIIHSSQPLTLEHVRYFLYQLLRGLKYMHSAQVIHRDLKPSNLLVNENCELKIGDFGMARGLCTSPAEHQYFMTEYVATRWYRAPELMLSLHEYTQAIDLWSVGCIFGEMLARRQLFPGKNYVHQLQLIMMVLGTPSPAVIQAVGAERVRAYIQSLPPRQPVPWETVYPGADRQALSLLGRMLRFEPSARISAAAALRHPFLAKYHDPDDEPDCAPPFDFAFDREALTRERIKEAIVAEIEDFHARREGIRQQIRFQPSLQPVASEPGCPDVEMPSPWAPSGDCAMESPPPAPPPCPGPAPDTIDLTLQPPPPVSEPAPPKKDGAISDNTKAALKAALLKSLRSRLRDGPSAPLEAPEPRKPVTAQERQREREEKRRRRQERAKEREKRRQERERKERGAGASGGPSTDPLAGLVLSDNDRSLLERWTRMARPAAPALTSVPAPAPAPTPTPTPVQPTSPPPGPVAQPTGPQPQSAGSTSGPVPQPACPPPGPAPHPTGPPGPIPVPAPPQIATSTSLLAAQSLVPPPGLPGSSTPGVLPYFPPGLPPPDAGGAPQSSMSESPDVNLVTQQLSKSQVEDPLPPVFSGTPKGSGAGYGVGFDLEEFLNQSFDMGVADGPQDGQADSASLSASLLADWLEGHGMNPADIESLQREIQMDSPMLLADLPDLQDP

COC(=O)C[C@](O)(CCCC(C)(C)O)C(=O)O[C@@H]1C(OC)=C[C@]23CCCN2CCc2cc4c(cc2[C@H]13)OCO4
outcome [1]: inactive
remaining activity [2]: 98.2% (inactive)

CC(C)c1ccc2c(c1)c(SC(C)(C)C)c(CC(C)(C)C(=O)O)n2Cc1ccc(Cl)cc1
period change [3]: 0.025 h (inactive)
inhibition [4]: 0% (inactive)
fluorescence ratio (interference) [5]: 0.9 (inactive)
z-score [1]: -2.97 (inactive)
AC50 [6]: 18.6 µM (active)
outcome [7]: inactive
AC50 [8]: 18.6 µM (active)
AC50 [9]: 26.3 µM (active)
outcome [10]: inactive
outcome [11]: inactive

O=c1ncc(F)c[nH]1
z-score [1]: -0.183 (inactive)

COc1cc(C[C@@H](CO)[C@H](CO)Cc2ccc(O)c(OC)c2)ccc1O
z-score [1]: 0.125 (inactive)
outcome [6]: inactive
outcome [12]: inactive
outcome [8]: inactive
outcome [9]: inactive
outcome [10]: inactive

CC1c2cccc(O)c2C(O)=C2C(=O)C3(O)C(O)=C(C(N)=O)C(=O)C(N(C)C)C3C(O)C21 (stereo unspecified)
outcome [9]: inactive
outcome [10]: inactive

COc1cc(C)c(/C=C/C(C)=C/C=C/C(C)=C/C(=O)O)c(C)c1C
outcome [7]: inactive
AC50 [8]: 11.8 µM (active)
outcome [9]: inactive
outcome [10]: inactive

O=C(O)C[C@H](O)C[C@H](O)/C=C/c1c(C2CC2)nc2ccccc2c1-c1ccc(F)cc1
outcome [1]: inactive
AC50 [8]: 9.34 µM (active)
outcome [13]: inactive
AC50 [9]: 9.34 µM (active)
outcome [10]: inactive
remaining NAD [14]: 10 nM (inactive)

Nc1nc(Cl)nc2c1ncn2[C@H]1C[C@H](O)[C@@H](CO)O1
z-score [1]: -0.302 (inactive)
AC50 [6]: 0.833 µM (active)
outcome [15]: inactive
outcome [9]: inactive
outcome [10]: inactive
SSMD [16]: -4.5
cell count [16]: 6930
plate-normalised HSF1 focus index [16]: 0.776 (inactive)

CC(N)(Cc1ccc(O)c(O)c1)C(=O)O (stereo unspecified)
period change [3]: -0.1 h (inactive)
inhibition [4]: 0% (inactive)
fluorescence ratio (interference) [5]: 1 (inactive)
outcome [11]: inactive

CC1CNc2c(cccc2S(=O)(=O)N[C@@H](CCCN=C(N)N)C(=O)N2CC[C@@H](C)C[C@@H]2C(=O)O)C1 (stereo partly specified)
z-score [1]: -1.46 (inactive)
outcome [12]: inactive
outcome [8]: inactive
outcome [13]: inactive
outcome [9]: inactive
outcome [10]: inactive

Nc1ccn([C@@H]2CS[C@H](CO)O2)c(=O)n1
z-score [1]: 0.62 (inactive)
outcome [6]: inactive
outcome [12]: inactive
outcome [8]: inactive
outcome [9]: inactive
outcome [10]: inactive
remaining NAD [14]: 10 nM (inactive)

CN1CCC[C@H]1c1cccnc1
period change [3]: 0.09 h (inactive)
inhibition [4]: 0% (inactive)
fluorescence ratio (interference) [5]: 1 (inactive)
remaining NAD [14]: 10 nM (inactive)

O=C1C(c2c(O)[nH]c3ccccc23)=Nc2ccccc21
outcome [1]: inactive
outcome [7]: inactive
AC50 [17]: 13.2 µM (active)
outcome [13]: inactive
outcome [9]: inactive
outcome [10]: inactive

C=CCc1ccc(O)c(-c2ccc(O)c(CC=C)c2)c1
z-score [1]: -0.759 (inactive)
outcome [15]: inactive
AC50 [17]: 23.5 µM (active)

COC(=O)Nc1nc2ccc(C(=O)c3ccc(F)cc3)cc2[nH]1
z-score [1]: 0.511 (inactive)
AC50 [6]: 0.417 µM (active)
outcome [15]: inactive
AC50 [8]: 0.332 µM (active)
outcome [13]: inactive
AC50 [9]: 0.417 µM (active)

CC(C)OC(=O)CCC/C=C\C[C@@H]1[C@@H](CC[C@@H](O)CCc2ccccc2)[C@H](O)C[C@@H]1O
z-score [1]: -0.836 (inactive)

CC(=O)CCCCn1cnc2c1c(=O)n(C)c(=O)n2C
z-score [1]: -1.78 (inactive)

COc1ccnc(CS(=O)c2nc3cc(OC(F)F)ccc3[nH]2)c1OC (stereo unspecified)
z-score [1]: 0.437 (inactive)

CCC(C)n1ncn(-c2ccc(N3CCN(c4ccc(OCC5COC(Cn6cncn6)(c6ccc(Cl)cc6Cl)O5)cc4)CC3)cc2)c1=O (stereo unspecified)
z-score [1]: 0.805 (inactive)

CN1[C@@H]2CC[C@H]1CC(OC(=O)C(CO)c1ccccc1)C2 (stereo partly specified)
remaining NAD [14]: 10 nM (inactive)
luciferase signal [18]: 44 AU (inactive)

NC(=O)c1ncn(C2OC(CO)C(O)C2O)n1 (stereo unspecified)
inhibition ([19]; BGB IC20 combo, at 0.005 µM): 3.66%
inhibition ([19]; BGB IC40 combo, at 0.005 µM): -0.335%
inhibition ([19]; BGB IC40 combo, at 0.05 µM): 6.2%
inhibition ([19]; at 0.5 µM): -10.2% (inactive)
inhibition ([19]; cisplatin combo, at 0.05 µM): 6.2%
inhibition ([19]; cisplatin combo, at 0.5 µM): -6.29%
inhibition ([19]; cisplatin combo, at 5 µM): -17.4%
inhibition ([19]; measured here: 5 uM single agent, at 5 µM): -2.81%

C[C@H]1[C@@H](OC(=O)CCC(=O)O)O[C@@H]2OC3(C)CC[C@H]4[C@H](C)CC[C@@H]1[C@@]24OO3
z-score [1]: -0.982 (inactive)

CCCCc1nc(Cl)c(CO)n1Cc1ccc(-c2ccccc2-c2nnn[nH]2)cc1
z-score [1]: -0.132 (inactive)

CC(C)(C)NC(=O)[C@@H]1C[C@@H]2CCCC[C@@H]2CN1C[C@@H](O)[C@H](Cc1ccccc1)NC(=O)[C@H](CC(N)=O)NC(=O)c1ccc2ccccc2n1
z-score [1]: 1.64 (inactive)

Nc1ccc2cn[nH]c2c1
z-score [1]: -0.807 (inactive)

O=C1c2c(O)cc(O)cc2O[C@H](c2ccc(O)c(O)c2)[C@H]1O
z-score [1]: -0.839 (inactive)
outcome [7]: inactive
outcome [8]: inactive
outcome [13]: inactive
outcome [9]: inactive
outcome [10]: inactive

O=C(O)COCCN1CCN([C@H](c2ccccc2)c2ccc(Cl)cc2)CC1
z-score [1]: -0.677 (inactive)
remaining NAD [14]: 10 nM (inactive)

CC(C(O)c1ccc(O)cc1)N1CCC(Cc2ccccc2)CC1 (stereo unspecified)
period change [3]: 0.3 h (inactive)
inhibition [4]: -4% (inactive)
fluorescence ratio (interference) [5]: 0.9 (inactive)
z-score [1]: -0.156 (inactive)
outcome [11]: inactive

Nc1nc(Cl)nc2c1ncn2[C@@H]1O[C@H](CO)[C@@H](O)[C@H]1O
z-score [1]: 0.198 (inactive)

C=C1/C(=C\C=C2/CCC[C@]3(C)[C@@H]([C@H](C)/C=C/[C@@H](O)C4CC4)CC[C@@H]23)C[C@@H](O)C[C@@H]1O
remaining activity [2]: 98% (inactive)

O=C(O[C@H]1[C@H](Oc2ccccc2COC(=O)C2(O)C=CCCC2=O)O[C@H](CO)[C@@H](O)[C@@H]1O)c1ccccc1 (stereo partly specified)
z-score [1]: -0.65 (inactive)

c1ccc(-c2ccccn2)nc1
period change [3]: -0.19 h (inactive)
inhibition [4]: -3% (inactive)
fluorescence ratio (interference) [5]: 1 (inactive)
outcome [11]: inactive

CC12CCC(=O)C=C1CCC1C2CCC2(C)C1CCC2(O)C(=O)CO (stereo unspecified)
z-score [1]: -0.624 (inactive)

Nc1ncnc2c1ncn2[C@@H]1O[C@H](CO)C[C@@H]1O
z-score [1]: -0.398 (inactive)

CC(COc1ccccc1Cc1ccccc1)N1CCCCC1 (stereo unspecified)
z-score [1]: -1.06 (inactive)
